In PubChem BioAssay AID1159580 (chemical genetic matrix, 2015):
The campaign covered roughly 5,500 compounds. About 2,000 (36%) were called active. Inconclusive results (about 18%) are left out. Rule as the data show it: active = normalized growth mostly below about 0.91 (no sharp cut-off); inconclusive = no clear call, values can overlap the other calls; inactive = mostly above about 0.92. The list shows a part of the results.

Assay: chemical genetic growth profiling, strain panel (AID 1159580);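 also: tested at 20 µM; growth read once vehicle control cultures reached saturation at 30 °C; 1 = growth at the plate median or of vehicle wells; lower values mean less growth of the strain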
Settings: growth OD
[1] = S. cerevisiae deletion strains, locus YBR021W, strain FUR4, hits give low values
[2] = S. cerevisiae deletion strains, locus YBR229C, strain ROT2, hits give low values
[3] = S. cerevisiae deletion strains, locus YCL029C, strain bik1, hits give low values
[4] = S. cerevisiae deletion strains, locus YDL035C, strain GPR1, hits give low values
[5] = S. cerevisiae deletion strains, locus YDL074C, strain BRE1, hits give low values
[6] = S. cerevisiae deletion strains, locus YDL101C, strain DUN1, hits give low values
[7] = S. cerevisiae deletion strains, locus YDL185W, strain tfp1, hits give low values
[8] = S. cerevisiae deletion strains, locus YDL192W, strain arf1, hits give low values
[9] = S. cerevisiae deletion strains, locus YDR101C, strain arx1, hits give low values
[10] = S. cerevisiae deletion strains, locus YDR150W, strain NUM1, hits give low values
[11] = S. cerevisiae deletion strains, locus YDR162C, strain NBP2, hits give low values
[12] = S. cerevisiae deletion strains, locus YDR318W, strain mcm21, hits give low values
[13] = S. cerevisiae deletion strains, locus YDR388W, hits give low values
[14] = S. cerevisiae deletion strains, locus YDR502C, strain sam2, hits give low values
[15] = S. cerevisiae deletion strains, locus YEL061C, strain CIN8, hits give low values
[16] = S. cerevisiae deletion strains, locus YER110C, hits give low values
[17] = S. cerevisiae deletion strains, locus YER155C, strain BEM2, hits give low values
[18] = S. cerevisiae deletion strains, locus YER167W, strain BCK2, hits give low values
[19] = S. cerevisiae deletion strains, locus YGL078C, strain dbp3, hits give low values
[20] = S. cerevisiae deletion strains, locus YGL086W, strain mad1, hits give low values
[21] = S. cerevisiae deletion strains, locus YGL248W, strain PDE1, hits give low values
[22] = S. cerevisiae deletion strains, locus YGR078C, strain PAC10, hits give low values
[23] = S. cerevisiae deletion strains, locus YGR135W, strain pre9, hits give low values
[24] = S. cerevisiae deletion strains, locus YGR252W, strain gcn5, hits give low values
[25] = S. cerevisiae deletion strains, locus YHR030C, strain SLT2, hits give low values
[26] = S. cerevisiae deletion strains, locus YHR079C, strain IRE1 (second series), hits give low values
[27] = S. cerevisiae deletion strains, locus YHR094C, strain hxt1, hits give low values
[28] = S. cerevisiae deletion strains, locus YHR129C, strain ARP1, hits give low values
[29] = S. cerevisiae deletion strains, locus YHR200W, strain rpn10, hits give low values
[30] = S. cerevisiae deletion strains, locus YIL066C, strain RNR3, hits give low values
[31] = S. cerevisiae deletion strains, locus YIL073C, strain SPO22, hits give low values
[32] = S. cerevisiae deletion strains, locus YIL125W, strain kgd1, hits give low values
[33] = S. cerevisiae deletion strains, locus YIR030C, strain dcg1, hits give low values
[34] = S. cerevisiae deletion strains, locus YJL095W, strain BCK1, hits give low values
[35] = S. cerevisiae deletion strains, locus YJL134W, strain LCB3, hits give low values
[36] = S. cerevisiae deletion strains, locus YJL168C, strain set2, hits give low values
[37] = S. cerevisiae deletion strains, locus YJL187C, strain SWE1 (second series), hits give low values
[38] = S. cerevisiae deletion strains, locus YJR043C, strain POL32, hits give low values
[39] = S. cerevisiae deletion strains, locus YJR075W, strain HOC1, hits give low values
[40] = S. cerevisiae deletion strains, locus YKL009W, strain mrt4, hits give low values
[41] = S. cerevisiae deletion strains, locus YKL068W, hits give low values
[42] = S. cerevisiae deletion strains, locus YKL085W, strain MDH1 (second series), hits give low values
[43] = S. cerevisiae deletion strains, locus YKL085W, strain MDH1, hits give low values
[44] = S. cerevisiae deletion strains, locus YKL190W, strain CNB1, hits give low values
[45] = S. cerevisiae deletion strains, locus YKR001C, strain vps1, hits give low values
[46] = S. cerevisiae deletion strains, locus YLR039C, strain RIC1, hits give low values
[47] = S. cerevisiae deletion strains, locus YLR058C, strain SHM2, hits give low values
[48] = S. cerevisiae deletion strains, locus YLR102C, strain apc9, hits give low values
[49] = S. cerevisiae deletion strains, locus YLR262C, strain YPT6, hits give low values
[50] = S. cerevisiae deletion strains, locus YLR268W, strain sec22, hits give low values
[51] = S. cerevisiae deletion strains, locus YLR330W, strain CHS5, hits give low values
[52] = S. cerevisiae deletion strains, locus YLR342W, strain FKS1 (second series), hits give low values
[53] = S. cerevisiae deletion strains, locus YLR371W, strain rom2, hits give low values
[54] = S. cerevisiae deletion strains, locus YLR418C, strain cdc73, hits give low values
[55] = S. cerevisiae deletion strains, locus YML016C, strain PPZ1, hits give low values
[56] = S. cerevisiae deletion strains, locus YML032C, strain rad52, hits give low values
[57] = S. cerevisiae deletion strains, locus YML124C, strain tub3, hits give low values
[58] = S. cerevisiae deletion strains, locus YMR078C, strain ctf18, hits give low values
[59] = S. cerevisiae deletion strains, locus YMR223W, strain ubp8, hits give low values
[60] = S. cerevisiae deletion strains, locus YMR307W, strain GAS1, hits give low values
[61] = S. cerevisiae deletion strains, locus YNL067W, strain RPL9B, hits give low values
[62] = S. cerevisiae deletion strains, locus YNL128W, strain TEP1, hits give low values
[63] = S. cerevisiae deletion strains, locus YNL153C, strain GIM3, hits give low values
[64] = S. cerevisiae deletion strains, locus YNL233W, strain BNI4, hits give low values
[65] = S. cerevisiae deletion strains, locus YNL250W, strain rad50, hits give low values
[66] = S. cerevisiae deletion strains, locus YNL271C, strain bni1, hits give low values
[67] = S. cerevisiae deletion strains, locus YNL298W, strain CLA4, hits give low values
[68] = S. cerevisiae deletion strains, locus YNL307C, strain MCK1, hits give low values
[69] = S. cerevisiae deletion strains, locus YNR052C, strain pop2, hits give low values
[70] = S. cerevisiae deletion strains, locus YOL012C, strain htz1
[71] = S. cerevisiae deletion strains, locus YOL147C, strain pex11, hits give low values
[72] = S. cerevisiae deletion strains, locus YOR061W, strain CKA2, hits give low values
[73] = S. cerevisiae deletion strains, locus YOR069W, strain VPS5, hits give low values
[74] = S. cerevisiae deletion strains, locus YOR136W, strain idh2, hits give low values
[75] = S. cerevisiae deletion strains, locus YOR144C, strain elg1, hits give low values
[76] = S. cerevisiae deletion strains, locus YOR184W, strain ser1, hits give low values
[77] = S. cerevisiae deletion strains, locus YOR316C, strain cot1, hits give low values
[78] = S. cerevisiae deletion strains, locus YPL055C, strain LGE1, hits give low values
[79] = S. cerevisiae deletion strains, locus YPL241C, strain CIN2, hits give low values
[80] = S. cerevisiae deletion strains, locus YPR119W, strain clb2, hits give low values
[81] = S. cerevisiae deletion strains, locus YPR141C, strain kar3, hits give low values
[82] = S. cerevisiae deletion strains, locus YPR163C, strain tif3, hits give low values
[83] = S. cerevisiae deletion strains, locus YPR167C, strain met16, hits give low values
[84] = S. cerevisiae deletion strains, strain wtn01, hits give low values
[85] = S. cerevisiae strains, strain wild type, hits give low values

Measured: normalized growth

C=C(C)C1CCC(C)(O)C2CC3OC3(C)C2C1 (stereo unspecified)
inactive: S. cerevisiae deletion strains, locus YAL013W, strain DEP1, hits give low values 1.01 | [1] 1.02 | [2] 1.01 | [3] 1.02 | [4] 1.01 | [5] 0.99 | [6] 0.999 | S. cerevisiae deletion strains, locus YDL134C, strain PPH21, hits give low values 1 | [7] 1.01 | [8] 1.02 | [9] 1 | [10] 1.02 | [11] 0.995 | [12] 1.02 | [13] 1.01 | [14] 1.01 | [15] 1 | [16] 1.01 | [17] 0.999 | [18] 1.01 | [19] 1.01 | [20] 1.02 | [21] 1 | [22] 0.995 | [23] 1 | S. cerevisiae deletion strains, locus YGR229C, strain SMI1, hits give low values 1.03 | [24] 1.01 | [25] 1 | [26] 1.01 | [27] 1.01 | [28] 1 | [29] 1.01 | [30] 1.01 | [31] 1.07 | [32] 1.01 | [33] 1 | [34] 0.978 | [35] 1.01 | [36] 1 | [37] 1.01 | [38] 1.03 | [39] 1.06 | [40] 1.02 | [41] 1.01 | [42] 1 | [43] 1 | [44] 1 | [45] 1.02 | [46] 0.992 | [47] 1.01 | [48] 1.01 | [49] 0.999 | [50] 1.01 | [51] 1 | [52] 1.04 | [53] 1.01 | [54] 0.992 | [55] 0.995 | [56] 1.02 | [57] 1.01 | [58] 1.01 | [59] 1.01 | S. cerevisiae deletion strains, locus YMR263W, strain SAP30, hits give low values 1 | [60] 1.03 | [61] 1.02 | [62] 0.99 | [63] 1 | [64] 0.998 | [65] 1.02 | [66] 1.01 | [67] 1.01 | [68] 1.02 | S. cerevisiae deletion strains, locus YNL322C, strain KRE1, hits give low values 1.01 | [69] 1.02 | S. cerevisiae deletion strains, locus YOL006C, strain TOP1, hits give low values 0.996 | [70] 0.919 | [71] 1.01 | [72] 1 | [73] 1.01 | [74] 1.03 | [75] 1.01 | [76] 1.03 | [77] 1.01 | [78] 1 | [79] 1 | [80] 1.01 | [81] 1.01 | [82] 1.02 | [83] 1.01 | [84] 1 | [85] 1.04

CC(C)CC1NC(=O)CNC1=O (stereo unspecified)
inactive: [1] 1.03 | [2] 0.953 | [3] 0.965 | [4] 0.992 | [5] 1.04 | [6] 0.974 | [7] 0.963 | [8] 0.992 | [9] 1.01 | [10] 0.984 | [11] 0.937 | [12] 0.98 | [13] 0.989 | [14] 0.987 | [15] 0.989 | [16] 0.976 | [17] 1.01 | [18] 1 | [19] 0.978 | [20] 1.03 | [21] 0.981 | [22] 0.969 | [23] 0.966 | [24] 0.958 | [25] 1 | [26] 1.01 | [27] 0.972 | [28] 0.997 | [29] 0.971 | [30] 0.981 | [31] 0.986 | [32] 0.987 | [33] 0.995 | [34] 0.964 | [35] 0.992 | [36] 0.991 | [37] 0.969 | [38] 0.977 | [39] 0.993 | [40] 1.02 | [41] 0.985 | [42] 1.02 | [43] 1.02 | [44] 0.981 | [45] 1.01 | [46] 0.964 | [47] 0.979 | [48] 0.993 | [49] 0.938 | [50] 1.01 | [51] 1 | [52] 1.05 | [53] 0.98 | [54] 0.974 | [55] 0.99 | [56] 0.959 | [57] 0.982 | [58] 0.964 | [59] 0.988 | [60] 1.02 | [61] 0.971 | [62] 0.969 | [63] 0.951 | [64] 0.997 | [65] 0.988 | [66] 0.983 | [67] 0.973 | [68] 0.984 | [69] 0.981 | [70] 0.849 | [71] 0.99 | [72] 0.968 | [73] 0.996 | [74] 1.01 | [75] 0.978 | [76] 0.974 | [77] 0.976 | [78] 1.01 | [79] 0.992 | [80] 0.985 | [81] 0.984 | [82] 0.974 | [83] 1 | [84] 1.02 | [85] 0.985
